Assay: GAPDH versus PEG-3 reporter suppression – cell-based, luminescence, counter-screen for PEG-3 promoter inhibitor project, SAR follow-up (AID 651551)
Conditions: HeLa PEG-Prom / GAPDH luciferase reporter, 6 or 24 h, run 2, 6 h; at 99 µM (top of the series)

Row | Structure (SMILES) | inhibition % (higher = more inhibition) [%]
1 | COc1ccc(-n2nc(C(=O)NCC(=O)Nc3cc(OC)c(OC)c(OC)c3)c3ccccc3c2=O)cc1OC | 26.1
2 | Cc1nc(NC(=O)c2ccccc2)sc1-c1csc(Nc2ccccc2)n1 | 74.5
3 | COc1ccc(Cl)cc1Nc1nc(-c2sc(NC(=O)c3ccccc3)nc2C)cs1 | 33.6
4 | COc1ccc(-n2nc(C(=O)NCC(=O)Nc3cccc(OC)c3)c3ccccc3c2=O)cc1 | 28.5
5 | Cc1nc(NC(=O)c2ccccc2)sc1-c1csc(Nc2ccccc2Cl)n1 | -2.1
6 | CCCn1nc(C(=O)Nc2nc3ccccc3s2)c2ccccc2c1=O | 12.5
7 | O=C(Nc1nc(-c2ccccc2)cs1)c1nn(-c2ccccc2)c(=O)c2ccccc12 | 28.9
8 | Cc1ccc(Cl)cc1Nc1nc(-c2sc(NC(=O)c3ccco3)nc2C)cs1 | 71
9 | Cc1cc(NC(=O)c2ccccc2C(F)(F)F)n(-c2nc3ccccc3[nH]2)n1 | 91.4
10 | CCn1nc(C(=O)Nc2nc(-c3ccccn3)cs2)c2ccccc2c1=O | 72.7
11 | O=C(Nc1nc2ccccc2s1)c1nn(-c2ccccc2)c(=O)c2ccccc12 | 6.36
12 | Cc1nc(NC(=O)c2ccccc2)sc1-c1csc(Nc2cccc(Cl)c2C)n1 | 35.5
13 | CCCn1nc(C(=O)Nc2nc(-c3ccccn3)cs2)c2ccccc2c1=O | 64.7
14 | CCn1cc(C(=O)NCc2ccco2)c(=O)c2cc(S(=O)(=O)N3CCCC3)ccc21 | 42.1
15 | Cc1cc(NC(=O)c2ccccc2)n(-c2nc3ccccc3n2C)n1 | 16.7
16 | O=C(Nc1nccs1)c1nn(-c2ccccc2)c(=O)c2ccccc12 | 50.3
17 | COc1ccccc1Nc1nc(-c2sc(NC(=O)c3ccco3)nc2C)cs1 | 72.7
18 | Cc1cc(NC(=O)c2ccccc2C)n(-c2nc3ccccc3[nH]2)n1 | 26.1
19 | COCCCNC(=O)c1ccc(Cn2c(=O)c3ccccc3n(Cc3ccccc3C#N)c2=O)cc1 | 21.9
20 | COc1ccc(-n2nc(C(=O)NCC(=O)Nc3ccc(OC)c(OC)c3)c3ccccc3c2=O)cc1 | 55.7
21 | CCCn1nc(C(=O)Nc2nc(-c3ccncc3)cs2)c2ccccc2c1=O | 56.1
22 | Cc1cc(NC(=O)c2ccccc2)n(-c2nc3ccccc3[nH]2)n1 | 15.3
23 | Cc1cc(NC(=O)c2cccc(C)c2C)n(-c2nc3ccccc3[nH]2)n1 | 19.1

Reference: PubChem BioAssay AID651551 (Sanford-Burnham Center for Chemical Genomics, 2012)
